The target in assay [1] is Sphingosine kinase 1 (Homo sapiens) (UniProt Q9NYA1). Conditions: at 1 µM.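 Also: mean SPHK1 inhibition value reported from the GSK PKIS kinase panel screen.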
Assay [2] concerns the target T1, Sphingosine kinase 2 (Homo sapiens) (UniProt Q9NRA0).
T1 sequence (whole entry): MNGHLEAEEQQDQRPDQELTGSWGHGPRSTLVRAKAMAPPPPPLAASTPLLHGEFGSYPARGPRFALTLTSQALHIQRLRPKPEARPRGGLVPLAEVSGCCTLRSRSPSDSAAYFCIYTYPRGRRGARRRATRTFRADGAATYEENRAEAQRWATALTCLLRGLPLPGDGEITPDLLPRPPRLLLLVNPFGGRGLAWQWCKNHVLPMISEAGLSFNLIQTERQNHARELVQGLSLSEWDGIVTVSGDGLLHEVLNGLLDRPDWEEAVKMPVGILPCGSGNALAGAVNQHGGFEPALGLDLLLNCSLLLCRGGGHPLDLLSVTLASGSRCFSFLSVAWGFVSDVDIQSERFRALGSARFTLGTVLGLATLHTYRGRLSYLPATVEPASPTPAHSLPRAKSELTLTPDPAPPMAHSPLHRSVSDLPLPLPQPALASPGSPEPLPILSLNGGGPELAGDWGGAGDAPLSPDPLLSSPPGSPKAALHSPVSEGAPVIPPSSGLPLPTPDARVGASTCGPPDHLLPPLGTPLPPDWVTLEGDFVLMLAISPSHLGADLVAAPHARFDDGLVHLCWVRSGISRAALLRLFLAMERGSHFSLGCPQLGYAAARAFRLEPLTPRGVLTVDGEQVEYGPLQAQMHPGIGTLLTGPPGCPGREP
To be noted: at 0.1 µM.

The target of assay [3] is T1, Sphingosine kinase 2 (Homo sapiens). Conditions: at 1 µM.
Assay [4] has as its target Casein kinase II subunit alpha (Homo sapiens) (UniProt P68400). Conditions: at 0.1 µM.
For assay [5] the target is unchanged. To be noted: at 1 µM.
Assay [6] deals with T2, Inhibitor of nuclear factor kappa-B kinase subunit alpha (Homo sapiens) (UniProt O15111).
T2 sequence (whole entry): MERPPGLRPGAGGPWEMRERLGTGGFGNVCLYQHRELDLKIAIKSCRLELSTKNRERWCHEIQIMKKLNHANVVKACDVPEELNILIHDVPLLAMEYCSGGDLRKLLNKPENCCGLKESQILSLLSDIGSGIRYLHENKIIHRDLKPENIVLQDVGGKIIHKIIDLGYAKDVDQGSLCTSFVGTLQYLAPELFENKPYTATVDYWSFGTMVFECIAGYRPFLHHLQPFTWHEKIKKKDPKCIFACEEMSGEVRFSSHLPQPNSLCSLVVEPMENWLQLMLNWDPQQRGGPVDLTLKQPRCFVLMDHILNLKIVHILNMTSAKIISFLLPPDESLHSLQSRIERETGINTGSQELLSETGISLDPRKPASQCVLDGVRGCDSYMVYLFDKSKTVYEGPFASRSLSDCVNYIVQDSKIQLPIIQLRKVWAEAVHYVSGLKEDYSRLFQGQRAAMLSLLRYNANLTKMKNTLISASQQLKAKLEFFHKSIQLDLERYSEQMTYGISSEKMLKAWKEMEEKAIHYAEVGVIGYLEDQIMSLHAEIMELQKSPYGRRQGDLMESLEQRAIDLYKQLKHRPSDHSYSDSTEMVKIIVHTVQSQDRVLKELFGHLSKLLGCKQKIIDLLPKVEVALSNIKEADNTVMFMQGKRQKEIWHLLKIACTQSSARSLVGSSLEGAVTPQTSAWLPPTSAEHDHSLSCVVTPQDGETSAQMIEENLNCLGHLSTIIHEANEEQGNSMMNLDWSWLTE
Conditions: at 0.1 µM.

In assay [7] the target is T2, Inhibitor of nuclear factor kappa-B kinase subunit alpha (Homo sapiens). To be noted: at 1 µM.
Assay [8] concerns the target T3, Inhibitor of nuclear factor kappa-B kinase subunit beta (Homo sapiens) (UniProt O14920).
T3 sequence (whole entry): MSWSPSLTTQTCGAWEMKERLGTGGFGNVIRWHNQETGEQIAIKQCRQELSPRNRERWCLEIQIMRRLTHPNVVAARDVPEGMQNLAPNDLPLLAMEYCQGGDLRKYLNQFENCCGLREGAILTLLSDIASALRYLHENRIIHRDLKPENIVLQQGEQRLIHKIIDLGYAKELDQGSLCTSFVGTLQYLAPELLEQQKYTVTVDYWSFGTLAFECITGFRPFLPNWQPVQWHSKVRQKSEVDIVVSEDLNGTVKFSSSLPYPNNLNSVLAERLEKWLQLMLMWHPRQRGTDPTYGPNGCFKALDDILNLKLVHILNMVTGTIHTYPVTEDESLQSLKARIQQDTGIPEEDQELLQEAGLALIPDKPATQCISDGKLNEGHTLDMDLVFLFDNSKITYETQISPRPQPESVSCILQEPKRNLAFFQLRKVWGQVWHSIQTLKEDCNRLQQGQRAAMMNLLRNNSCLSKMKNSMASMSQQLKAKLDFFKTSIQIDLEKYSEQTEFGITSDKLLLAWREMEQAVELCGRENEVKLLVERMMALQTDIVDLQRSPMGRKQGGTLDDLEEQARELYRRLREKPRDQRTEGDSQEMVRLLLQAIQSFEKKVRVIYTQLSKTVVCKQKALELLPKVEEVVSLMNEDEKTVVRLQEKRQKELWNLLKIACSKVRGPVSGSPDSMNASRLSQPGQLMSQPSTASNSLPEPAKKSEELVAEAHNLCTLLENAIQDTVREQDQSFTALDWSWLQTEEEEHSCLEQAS
To be noted: at 0.1 µM.

For assay [9], the target named is T3, Inhibitor of nuclear factor kappa-B kinase subunit beta (Homo sapiens). Conditions: at 1 µM.
For assay [10], the target named is T4, Inhibitor of nuclear factor kappa-B kinase subunit epsilon (Homo sapiens) (UniProt Q14164).
T4 sequence (whole entry): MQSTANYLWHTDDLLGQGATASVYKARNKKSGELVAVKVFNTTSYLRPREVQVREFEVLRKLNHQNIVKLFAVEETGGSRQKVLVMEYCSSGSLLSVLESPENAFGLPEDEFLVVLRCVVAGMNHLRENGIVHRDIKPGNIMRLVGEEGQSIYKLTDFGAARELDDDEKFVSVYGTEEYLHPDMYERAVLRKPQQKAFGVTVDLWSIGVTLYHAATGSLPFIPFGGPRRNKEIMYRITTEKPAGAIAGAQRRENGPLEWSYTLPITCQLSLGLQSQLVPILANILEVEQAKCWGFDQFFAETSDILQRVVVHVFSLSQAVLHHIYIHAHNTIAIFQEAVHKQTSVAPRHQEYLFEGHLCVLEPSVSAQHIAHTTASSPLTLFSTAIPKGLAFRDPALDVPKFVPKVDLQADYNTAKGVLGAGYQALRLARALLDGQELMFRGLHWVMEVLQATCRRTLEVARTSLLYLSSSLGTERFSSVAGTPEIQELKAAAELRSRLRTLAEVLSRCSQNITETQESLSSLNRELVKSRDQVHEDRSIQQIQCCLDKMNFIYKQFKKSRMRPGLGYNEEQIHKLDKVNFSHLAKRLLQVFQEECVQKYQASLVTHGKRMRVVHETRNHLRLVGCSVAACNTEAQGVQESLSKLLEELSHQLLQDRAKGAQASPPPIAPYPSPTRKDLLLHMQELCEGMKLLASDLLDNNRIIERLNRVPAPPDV
Conditions: at 0.1 µM.

Assay [11] addresses T4, Inhibitor of nuclear factor kappa-B kinase subunit epsilon (Homo sapiens). Conditions: at 1 µM.
For assay [12], the target named is T5, Serine/threonine-protein kinase Nek1 (Homo sapiens) (UniProt Q96PY6).
T5 sequence (whole entry): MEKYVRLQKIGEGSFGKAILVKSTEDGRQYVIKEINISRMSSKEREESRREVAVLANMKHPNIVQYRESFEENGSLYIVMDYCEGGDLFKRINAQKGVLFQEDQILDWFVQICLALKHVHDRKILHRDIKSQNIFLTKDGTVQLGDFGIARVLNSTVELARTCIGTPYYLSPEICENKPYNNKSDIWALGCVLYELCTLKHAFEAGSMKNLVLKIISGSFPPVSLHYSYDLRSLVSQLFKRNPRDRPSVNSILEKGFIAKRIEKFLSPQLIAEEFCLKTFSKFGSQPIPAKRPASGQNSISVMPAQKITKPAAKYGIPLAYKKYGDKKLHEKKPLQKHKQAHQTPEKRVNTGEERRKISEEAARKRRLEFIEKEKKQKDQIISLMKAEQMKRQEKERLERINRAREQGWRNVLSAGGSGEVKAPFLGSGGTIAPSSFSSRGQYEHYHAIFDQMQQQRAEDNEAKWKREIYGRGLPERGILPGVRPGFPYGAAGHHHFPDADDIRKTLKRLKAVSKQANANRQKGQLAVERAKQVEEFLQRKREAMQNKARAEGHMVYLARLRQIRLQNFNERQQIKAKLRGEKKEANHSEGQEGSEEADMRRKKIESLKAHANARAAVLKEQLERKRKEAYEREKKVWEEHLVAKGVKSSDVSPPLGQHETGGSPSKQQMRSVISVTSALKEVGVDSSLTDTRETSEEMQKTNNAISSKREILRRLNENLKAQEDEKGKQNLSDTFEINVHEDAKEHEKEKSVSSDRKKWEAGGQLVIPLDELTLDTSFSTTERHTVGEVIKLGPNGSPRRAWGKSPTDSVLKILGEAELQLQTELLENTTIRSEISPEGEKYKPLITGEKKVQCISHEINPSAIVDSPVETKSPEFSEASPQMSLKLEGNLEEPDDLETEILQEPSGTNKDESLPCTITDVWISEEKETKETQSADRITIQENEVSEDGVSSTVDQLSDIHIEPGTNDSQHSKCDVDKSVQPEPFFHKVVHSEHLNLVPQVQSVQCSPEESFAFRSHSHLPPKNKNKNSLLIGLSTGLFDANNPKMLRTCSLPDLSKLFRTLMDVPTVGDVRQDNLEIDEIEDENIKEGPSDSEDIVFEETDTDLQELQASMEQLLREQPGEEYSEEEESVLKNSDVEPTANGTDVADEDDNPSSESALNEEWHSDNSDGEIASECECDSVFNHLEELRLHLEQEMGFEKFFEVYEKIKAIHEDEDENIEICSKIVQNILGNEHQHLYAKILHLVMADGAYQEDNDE
Conditions: at 0.1 µM.

In assay [13] the target is T5, Serine/threonine-protein kinase Nek1 (Homo sapiens). Conditions: at 1 µM.
The target in assay [14] is T6, Serine/threonine-protein kinase Nek2 (Homo sapiens) (UniProt P51955).
T6 sequence (whole entry): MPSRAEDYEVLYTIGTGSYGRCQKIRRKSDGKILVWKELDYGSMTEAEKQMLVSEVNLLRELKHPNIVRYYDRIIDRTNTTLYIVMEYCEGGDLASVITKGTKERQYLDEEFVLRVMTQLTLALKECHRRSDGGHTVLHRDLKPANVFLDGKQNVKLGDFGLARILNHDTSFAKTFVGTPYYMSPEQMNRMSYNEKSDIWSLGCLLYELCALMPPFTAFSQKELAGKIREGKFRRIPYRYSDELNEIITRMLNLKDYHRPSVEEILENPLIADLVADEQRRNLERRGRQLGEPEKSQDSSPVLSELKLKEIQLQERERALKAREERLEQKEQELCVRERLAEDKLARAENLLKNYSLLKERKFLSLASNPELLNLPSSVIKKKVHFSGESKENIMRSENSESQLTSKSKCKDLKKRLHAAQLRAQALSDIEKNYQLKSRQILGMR
To be noted: at 0.1 µM.

In assay [15] the target is T6, Serine/threonine-protein kinase Nek2 (Homo sapiens). To be noted: at 1 µM.
The target of assay [16] is Serine/threonine-protein kinase Nek6 (Homo sapiens) (UniProt Q9HC98). To be noted: at 0.1 µM.
Assay [17] shares this target. To be noted: at 1 µM.
Assay [18] has as its target Serine/threonine-protein kinase Nek7 (Homo sapiens) (UniProt Q8TDX7). To be noted: at 0.1 µM.
Assay [19] shares this target. Conditions: at 1 µM.
Assay [20] addresses T7, Serine/threonine-protein kinase Nek9 (Homo sapiens) (UniProt Q8TD19).
T7 sequence (whole entry): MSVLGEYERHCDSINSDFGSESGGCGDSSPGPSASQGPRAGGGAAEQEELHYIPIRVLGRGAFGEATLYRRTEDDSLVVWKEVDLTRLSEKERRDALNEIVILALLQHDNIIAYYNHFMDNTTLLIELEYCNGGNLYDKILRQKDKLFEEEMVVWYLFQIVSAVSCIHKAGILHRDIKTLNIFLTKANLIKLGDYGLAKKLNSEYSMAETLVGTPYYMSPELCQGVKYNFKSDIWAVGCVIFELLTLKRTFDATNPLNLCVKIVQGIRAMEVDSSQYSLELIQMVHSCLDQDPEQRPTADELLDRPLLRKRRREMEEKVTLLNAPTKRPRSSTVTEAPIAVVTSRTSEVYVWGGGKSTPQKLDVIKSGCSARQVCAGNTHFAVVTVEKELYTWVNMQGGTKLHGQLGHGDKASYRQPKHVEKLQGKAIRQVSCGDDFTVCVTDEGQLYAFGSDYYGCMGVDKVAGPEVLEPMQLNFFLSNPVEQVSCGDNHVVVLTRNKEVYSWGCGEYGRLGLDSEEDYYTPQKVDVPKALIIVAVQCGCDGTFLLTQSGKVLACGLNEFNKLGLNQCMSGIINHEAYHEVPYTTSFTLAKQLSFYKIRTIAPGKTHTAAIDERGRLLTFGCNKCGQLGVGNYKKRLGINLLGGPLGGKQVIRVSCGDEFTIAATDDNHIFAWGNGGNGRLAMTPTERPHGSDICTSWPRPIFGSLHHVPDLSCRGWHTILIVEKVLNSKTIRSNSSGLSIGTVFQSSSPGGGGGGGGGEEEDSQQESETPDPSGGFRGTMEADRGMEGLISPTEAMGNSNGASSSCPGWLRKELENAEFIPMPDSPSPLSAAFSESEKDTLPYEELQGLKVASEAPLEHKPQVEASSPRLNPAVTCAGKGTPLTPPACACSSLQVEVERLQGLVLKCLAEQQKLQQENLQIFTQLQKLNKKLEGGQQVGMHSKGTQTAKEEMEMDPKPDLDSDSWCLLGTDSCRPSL
To be noted: at 0.1 µM.

The values below come from ChEMBL document CHEMBL1961873, “Compounds: GSK PKIS; Assays: Nanosyn kinase panel” (2012).

Sequence of Serine/threonine-protein kinase Nek7 (Homo sapiens) (Q8TDX7 whole entry, looked up): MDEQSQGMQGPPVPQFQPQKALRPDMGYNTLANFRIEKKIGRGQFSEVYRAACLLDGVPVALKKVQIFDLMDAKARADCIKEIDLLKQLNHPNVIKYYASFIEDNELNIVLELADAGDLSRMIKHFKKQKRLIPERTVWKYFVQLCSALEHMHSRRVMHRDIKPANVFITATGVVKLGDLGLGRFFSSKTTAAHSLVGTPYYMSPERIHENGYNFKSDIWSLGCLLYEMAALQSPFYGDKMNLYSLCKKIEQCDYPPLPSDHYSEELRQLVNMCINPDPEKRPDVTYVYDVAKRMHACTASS
Sequence of Casein kinase II subunit alpha (Homo sapiens) (P68400 whole entry, looked up): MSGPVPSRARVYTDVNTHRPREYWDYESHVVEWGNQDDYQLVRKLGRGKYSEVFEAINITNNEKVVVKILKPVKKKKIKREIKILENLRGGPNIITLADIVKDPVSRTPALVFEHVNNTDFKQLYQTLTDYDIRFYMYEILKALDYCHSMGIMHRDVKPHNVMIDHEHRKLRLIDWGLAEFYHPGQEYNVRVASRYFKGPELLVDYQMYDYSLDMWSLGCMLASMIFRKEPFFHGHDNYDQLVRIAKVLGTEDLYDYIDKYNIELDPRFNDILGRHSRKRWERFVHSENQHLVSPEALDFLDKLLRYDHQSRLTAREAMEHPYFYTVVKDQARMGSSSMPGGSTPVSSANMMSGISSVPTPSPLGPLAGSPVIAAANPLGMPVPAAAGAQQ
Sequence of Serine/threonine-protein kinase Nek6 (Homo sapiens) (Q9HC98 whole entry): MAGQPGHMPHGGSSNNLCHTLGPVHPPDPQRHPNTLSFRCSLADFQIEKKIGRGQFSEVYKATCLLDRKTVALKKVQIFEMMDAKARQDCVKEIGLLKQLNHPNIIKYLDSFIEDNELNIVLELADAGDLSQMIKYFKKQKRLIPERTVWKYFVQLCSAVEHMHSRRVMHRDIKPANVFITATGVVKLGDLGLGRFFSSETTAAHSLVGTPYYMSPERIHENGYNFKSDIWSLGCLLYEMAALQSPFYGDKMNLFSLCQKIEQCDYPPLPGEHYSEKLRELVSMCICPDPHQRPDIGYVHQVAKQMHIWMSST
Sequence of Sphingosine kinase 1 (Homo sapiens) (Q9NYA1 whole entry): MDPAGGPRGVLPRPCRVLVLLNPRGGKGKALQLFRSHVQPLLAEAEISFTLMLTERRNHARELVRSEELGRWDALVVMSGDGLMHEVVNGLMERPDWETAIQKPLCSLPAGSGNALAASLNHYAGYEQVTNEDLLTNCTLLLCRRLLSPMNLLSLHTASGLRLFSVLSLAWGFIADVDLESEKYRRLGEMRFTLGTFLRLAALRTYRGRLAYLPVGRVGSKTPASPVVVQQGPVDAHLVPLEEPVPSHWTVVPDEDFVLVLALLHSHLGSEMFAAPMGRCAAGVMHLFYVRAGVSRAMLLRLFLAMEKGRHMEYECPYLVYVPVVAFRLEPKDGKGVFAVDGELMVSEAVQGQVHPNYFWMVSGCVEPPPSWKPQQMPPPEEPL

Regarding `Fc1ccc(-c2ncn(C3CCNCC3)c2-c2ccnc(Oc3ccc4c(c3)OCO4)n2)cc1`, the inhibition in assay [1] is -2.26%; in [2], -0.59%; in [3] it was 0%; in assay [4], 11.3%; in assay [5], 3.74%; in assay [6] it was 5%. Moreover, the inhibition came to 9.09% in assay [7]; 6.93% in [8]; 8.89% in assay [9]; 7.17% in assay [10]; 5.91% in assay [11]; 3.2% in assay [12]. The inhibition turned out to be 6.26% in assay [13]; 7.49% in assay [14]; 6.41% in [15]; 1.13% in [16]; 1.67% in [17]; 2.69% in [18]. Besides, the figures for the inhibition in assay [19] and in assay [20] were 4.77% and 7.85%, respectively.
